Bioassay records deposited in PubChem BioAssay by National Center for Advancing Translational Sciences (NCATS).
PLK1 PBD block – blocks phosphopeptide binding to human PLK1 polo-box domain; P53350; Plk1 PBD binding of FITC phosphopeptide, fluorescence polarization; Potency, µM, actives largely listed as inhibitors; 360,000 tested, 2.8% active; AID 720504; also: series mostly up to about 57 µM; nearly all actives have a fitted effect of over 65% in size
Sfp PPTase inh – inhibitors of Bacillus subtilis Sfp phosphopantetheinyl transferase | Q9F4F7 | Biochemical Sfp PPTase activity, qHTS | Potency, µM, actives largely listed as inhibitors | 310,000 tested, 3.5% active | AID 1490;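 also: the enzyme is Sfp with the accession as filed and its product quenches rhodamine fluorescence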
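Fluorescence-quenching assay with 15 nM Sfp, 5 uM rhodamine-CoA and 12.5 uM BHQ-2-labelled ybbR peptide in pH 7.6 Hepes/MgCl2 buffer. Enzyme was pre-incubated with compound for 15 min at room temperature. Rate was taken from the 30-min fluorescence change (525/598 nm).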
rTrxR1 inhibitor – inhibitors of rat thioredoxin reductase 1; O89049; recombinant rTrxR1, NADPH fluorescence consumption, selenite substrate; Potency, µM (series often up to 114 µM), actives largely listed as inhibitors; 390,000 tested, 1% active; also: nearly all actives have a fitted effect of over 65% in size
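Rat TrxR1 (90 nM in the dispensed reagent) was pre-reduced with 400 uM NADPH for 5 min at room temperature, then incubated with compound for 15 min. After 400 uM selenite was added, NADPH fluorescence (Ex 340/Em 450 nm) was followed for 8 min.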
VDR inhibitor – blocks the human vitamin D receptor | AID 504847 | P11473 | 400,000 tested, 0.93% active | Potency, µM, usual class: inhibitors | VDR-SRC2-3 peptide fluorescence polarization, 2 h
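Compounds are added to VDR with labelled SRC2-3 coactivator peptide and held 2 h at room temperature. Inhibition of the VDR–peptide interaction is then read as a change in fluorescence polarization.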
TrxR1 substrate – rat thioredoxin reductase 1 substrate activity; purified TrxR1 substrate turnover, NADPH consumption readout; Potency, µM (series often up to 114 µM); AID 588456; 390,000 tested, 0.01% active; also: nearly all actives have a fitted effect of over 50% in size
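Rat TrxR1, dispensed at 90 nM, was prereduced with 400 uM NADPH (final) for 5 min at ~22 deg C, then incubated with compound 15 min before 400 uM selenite. A first-read NADPH fluorescence drop versus no-compound background flagged substrates.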
mIDH1 inhibitor – blocks human mutant IDH1 R132H enzyme; IDH1-R132H enzyme, NADPH consumption, diaphorase/resazurin fluorescence; Potency, µM (highest dose often 76.6 µM), usual class: inhibitors; 390,000 tested, 0.093% active; O75874; AID 602179; also: nearly all actives have a fitted effect of over 65% in size
Target sequence (O75874 whole entry R132H, stated change not applied): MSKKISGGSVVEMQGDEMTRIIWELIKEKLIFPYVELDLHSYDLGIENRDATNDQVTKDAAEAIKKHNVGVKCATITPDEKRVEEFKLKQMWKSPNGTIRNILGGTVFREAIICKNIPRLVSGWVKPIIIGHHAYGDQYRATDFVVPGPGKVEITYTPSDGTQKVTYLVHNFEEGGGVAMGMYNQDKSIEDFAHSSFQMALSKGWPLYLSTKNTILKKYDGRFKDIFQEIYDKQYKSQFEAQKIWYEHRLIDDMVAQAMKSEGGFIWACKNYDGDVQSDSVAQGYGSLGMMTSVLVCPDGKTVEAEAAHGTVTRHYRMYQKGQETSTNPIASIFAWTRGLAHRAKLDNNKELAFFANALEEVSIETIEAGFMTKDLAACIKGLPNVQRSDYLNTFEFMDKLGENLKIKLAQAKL
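IDH1-R132H (0.5 ug/mL dispensed) in pH 7.5 Tris buffer was preincubated 30 min with compound, then given a substrate mix of 0.016 mM NADPH and 2 mM alpha-KG for 80 min at room temperature; remaining NADPH was read by diaphorase/resazurin fluorescence.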
Large screens that a line does not name were inactive. Sampled rows, rich in hits. Any-hit rate of the full collection: about 5.2%. Calls follow the shape of the dose curve; as a rule, active = well fitted curve in the direction sought with a large enough effect; inconclusive = small, poorly fitted or top-dose-only effect, or another doubt; inactive = no such curve, though single readings can be large; an effect the other way counts as inactive or inconclusive.

NS(=O)(=O)c1ccc(CCNC(=O)CN2CCN(Cc3cccc4ccccc34)CC2)cc1	none
COc1ccc(C2/C=C\CN(S(=O)(=O)c3ccc(C)cc3)C(C)C(=O)N2Cc2ccc(F)cc2)cc1 (configuration not stated)	none (no result: PLK1 PBD block, mIDH1 inhibitor)
CC1=C(/C=C/C(C)=C/C=C/C(C)=C/C(=O)Oc2c(C)c(C)c3c(c2C)CC[C@@](C)(CCC[C@H](C)CCC[C@H](C)CCCC(C)C)O3)C(C)(C)CCC1	none (no result: PLK1 PBD block, rTrxR1 inhibitor, TrxR1 substrate, mIDH1 inhibitor)
Cc1cccc(/C=N/NC(=O)c2cc3c(s2)-c2ccccc2CC3)c1	PLK1 PBD block 21µM
O=C1c2cccc3cccc(c23)C(=O)N1c1ccc(O)cc1	Sfp PPTase inh 50.1µM
COc1ccccc1NC(=O)C(Cc1ccccc1)NS(=O)(=O)c1ccc2c(c1)CCN2C(C)=O (configuration not stated)	none (no result: PLK1 PBD block, Sfp PPTase inh)
O=C(N=C1SC2CS(=O)(=O)CC2N1c1ccc(Cl)c(Cl)c1)C1CCCO1 (configuration not stated)	none
Cc1ccc(C2=NOC(=O)/C2=C\C=C\c2ccccc2)cc1	PLK1 PBD block 1.68µM, Sfp PPTase inh 28.2µM, rTrxR1 inhibitor inconclusive, mIDH1 inhibitor inconclusive
O=C1C=C(c2c(O)ccc3ccccc23)c2ccccc2C1=O	PLK1 PBD block 7.52µM, rTrxR1 inhibitor inconclusive, VDR inhibitor inconclusive, TrxR1 substrate 79.4µM (no result: Sfp PPTase inh)
CC1(C)Cc2c(c(-c3ccco3)nc3sc4c(NCCCO)ncnc4c23)CO1	Sfp PPTase inh 7.9µM, rTrxR1 inhibitor 7.9µM
CCOC(=O)c1sc(NC(=O)CSc2nc(C)cc(C)c2C#N)c(C#N)c1C	none
CNC(=O)c1c(NC(=O)c2nc3ccccc3s2)sc2c1CCC2	Sfp PPTase inh 17.8µM (no result: PLK1 PBD block, rTrxR1 inhibitor, VDR inhibitor, TrxR1 substrate, mIDH1 inhibitor)
CCC(C(=O)NC1CC1)n1nc(C)c2c(C)n(-c3ccc(C)cc3)nc2c1=O (configuration not stated)	none
CCc1ccc(OCC(=O)OCC(=O)c2ccc3c(c2)NC(=O)CO3)cc1	none
CCOC(=O)N1CCN(C(=O)/C=C/c2ccc(OC)cc2)CC1	none
Cc1ccc(-n2c(C)nn(Cc3ccc([N+](=O)[O-])cc3)c2=O)cc1	none
CCOC(=O)c1c(N2C(=O)C=CC2=O)sc(C)c1C	PLK1 PBD block 5.32µM, Sfp PPTase inh 2.51µM, rTrxR1 inhibitor 2.24µM
CCOc1cc(/C=C2\C(=O)N(c3nc(-c4ccc(Br)cc4)cs3)N=C2c2ccccc2)ccc1O	PLK1 PBD block inconclusive
O=C(CCl)c1cc2c3c(c1)CC(=O)N3CCC2	PLK1 PBD block 1.2µM, rTrxR1 inhibitor 89µM, VDR inhibitor inconclusive
O=C(/C=C\Nc1ccc2c(c1)OCO2)c1ccc2c(c1)OCO2	PLK1 PBD block 11µM, VDR inhibitor inconclusive
CCOC(=O)c1c(NC(=O)CSc2nnc(-c3c[nH]c4ccccc34)n2CC)sc2c1CCCC2	none
Cc1nnc(N(Cc2ccco2)C(=O)c2cccc(C#N)c2)s1	PLK1 PBD block 30µM
O=C(CN1CCCC1)Nc1ccc(Br)cc1	Sfp PPTase inh 50.1µM
Cc1[nH]n(-c2ccccc2)c(=O)c1/C=N/N(c1ccccc1)c1ccccc1	PLK1 PBD block 18.9µM, VDR inhibitor inconclusive
CCCCN(C(=O)Cn1nnc2ccccc21)C(C(=O)NCc1ccco1)c1ccncc1 (configuration not stated)	Sfp PPTase inh 50.1µM
CC(C)[C@H](O)CC[C@@H](C)C1CC[C@H]2C3CC=C4C[C@@H](O)CC[C@]4(C)C3CC[C@]12C (some centres not stated)	none (no result: PLK1 PBD block, rTrxR1 inhibitor, TrxR1 substrate, mIDH1 inhibitor)
COc1cc2sc3cc(NCCCN4CCOCC4)ccc3c(=O)c2cc1OC	none (no result: Sfp PPTase inh)
CN(C)/C=N/c1nc2nccc(-c3ccc(Cl)cc3)n2n1	none
Cc1nc2nncn2c(Nc2ccc(F)cc2)c1C	none (no result: PLK1 PBD block, Sfp PPTase inh)
Cc1ccnc(SCC(=O)c2ccc(Br)s2)n1	Sfp PPTase inh 79µM
CCn1c(SCC(=O)N(C)C)nc2cc(S(=O)(=O)N3CCOCC3)ccc21	none (no result: Sfp PPTase inh)
